Bioassay records (PubChem BioAssay)
An excerpt weighted towards active compounds, which were near 2.4% of everything screened.
SmPrx2 inh – blocks S. mansoni peroxiredoxin 2 enzymatic activity | S. mansoni Prx2 activity coupled to TGR/GSH (TGR is thioredoxin glutathione reductase), NADPH fluorescence loss, qHTS | Potency, µM | hit rate 0.07% among 65,000
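Activity is read as the drop in NADPH fluorescence (365/450 nm), recorded every 30 sec for 8 min after H2O2 addition. Prx2 is coupled to TGR-driven NADPH oxidation through glutathione, in phosphate buffer pH 7.4.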
AmpC nodet inh – AmpC beta-lactamase inhibition, detergent-free assay. hit rate 1.8% among 71,000. P00811. Potency, µM (top dose mostly 28.7 µM), without a hit: top-dose activity change, negative = inhibition. AmpC nitrocefin hydrolysis, absorbance 480 nm, no detergent; further: % of control where 0% means no effect
Target sequence (P00811 whole entry, looked up): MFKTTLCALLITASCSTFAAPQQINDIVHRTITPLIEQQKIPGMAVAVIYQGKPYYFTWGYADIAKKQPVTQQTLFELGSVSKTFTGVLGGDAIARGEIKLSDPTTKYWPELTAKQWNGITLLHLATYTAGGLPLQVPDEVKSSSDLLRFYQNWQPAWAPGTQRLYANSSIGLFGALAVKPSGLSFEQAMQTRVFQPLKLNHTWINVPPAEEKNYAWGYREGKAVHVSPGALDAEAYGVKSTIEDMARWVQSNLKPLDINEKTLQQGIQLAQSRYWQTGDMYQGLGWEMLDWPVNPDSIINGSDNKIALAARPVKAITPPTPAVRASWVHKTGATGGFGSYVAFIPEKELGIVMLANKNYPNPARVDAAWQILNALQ
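AmpC, 20 mM phosphate pH 7.0; 15 min cpd preinc, RT; start with nitrocefin (800 uM stock); A480 kinetic read, 20 s intervals, 4 min. No-enzyme wells = negative control.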
LT uptake inh – blocks cellular internalization of anthrax lethal toxin. Potency, µM (series often up to 40 µM), inactives show at the top dose activity change, negative = inhibition, most hits filed as inhibitors. hit rate 0.67% among 70,000. Cells, anthrax lethal toxin internalization, FRET ratio (460/530). AID 912; further: on the % scale 0 is the no-effect control and ±100 the full control effect; nearly all actives have a fitted effect of over 50% in size
AmpC det inh – AmpC beta-lactamase inhibition, detergent assay; P00811; purified AmpC, nitrocefin hydrolysis with detergent; Potency, µM (doses to about 28.7 µM), without a hit: at the top dose activity change, negative = inhibition; hit rate 0.09% among 71,000; active means well fitted curve in the direction sought with a large enough effect; inconclusive means small, poorly fitted or top-dose-only effect; further: on the % scale 0 is the no-effect control and ±100 the full control effect
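E. coli AmpC (5.3 nM) in 20 mM phosphate pH 7.0 with 0.01% Triton X-100, preincubated 15 min RT with compound; nitrocefin (2 uL of 800 uM stock) hydrolysis followed by 480 nm absorbance every 20 s over 4 min.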
The depositor's hits bear a star; ? = inconclusive; / = no result shown; [ ] = dose if it differs, or a comment. Unless noted, the call rests on the fitted dose curve. Potency means the concentration at half of the fitted maximal effect.

SMILES	SmPrx2 inh	AmpC nodet inh	LT uptake inh	AmpC det inh
CC12CN3CC(C)(CN(C1)C3c1cc3ccccc3[nH]1)C2=O (stereo not drawn)	>57	53%	-7%	-2%
COc1ccc(/C=N/n2c(SC)nnc2-c2ccccc2)cc1C	/	139%	-3%	1%
COc1ccc(O)c(-c2cc(-c3cccc(Br)c3)n[nH]2)c1	/	-20%	?	17%
CCc1ccc(NC(=O)C2CC(=O)N(C(C)C)C2)cc1 (stereo not drawn)	>57	7%	-17%	-3%
CSc1ccc(C2Nc3ccccc3-c3cc(C)nn32)cc1 (stereo not drawn)	>57	3%	13µM*	2%
CCN1CCN(C(=O)CSCc2nc(-c3ccc(OC)c(OC)c3)oc2C)CC1	>57	4µM*[single pt active]	?	11%
CC(=O)Oc1ccc2cc(-c3nc4ccccc4n3C)c(=O)oc2c1	18*	24%	?	4%
CCCC[C@@H]1C[C@H]1C(NC(=O)c1ccco1)c1ccc(-c2ccccc2)cc1 (stereo partly drawn)	>57	13µM*[single pt active]	-10%	-3%
Cc1ccc(-c2nnc(N3CCN(c4ccccn4)CC3)c3ccccc23)cc1	>57	3%	11%	3%
CCOC(=O)c1sc(NC(=O)CSc2nnnn2-c2ccc(C)c(C)c2)nc1C	>57	25%	-6%	9%
O=C(COC(=O)c1ccc(Br)o1)Nc1nc2ccccc2s1	/	5µM*	0%	1%
COc1cccc(-c2nn(C)c3sc(C(=O)NCc4ccco4)cc23)c1	>57	49%	-12%	-7%
Cc1cccc(-n2c(Cc3cc(=O)[nH]c(=O)[nH]3)nnc2SCC(=O)NCC2CCCO2)c1 (stereo not drawn)	>57	4µM*[single pt active]	2%	14%
O=C1CC(O)(C(F)(F)F)Oc2c1ccc1ccccc21 (stereo not drawn)	/	-21%	10µM*	0%
COc1ccc(C)cc1NC(=O)c1ccoc1C	/	2%	7%	2%
Brc1ccc(-c2noc(CCc3ccccc3)n2)o1	>57	4µM*[single pt active]	?	10%
Cc1nn(-c2nc3ccccc3s2)c(C)c1Oc1ccccc1O	>57	-24%	10µM*	-5%
CC(C)CC(NS(=O)(=O)c1ccc2c(c1)oc(=O)n2C)C(=O)NCc1cccnc1 (stereo not drawn)	>57	4µM*[single pt active]	-7%	14%
COc1ccc(OC)c(C2CC(=O)N3CN(c4cccc(Cl)c4C)CSC3=C2C#N)c1 (stereo not drawn)	>57	4µM*[single pt active]	?	12%
CN(C)CCCn1cc(C2=C(c3c[nH]c4ccccc34)C(=O)NC2=O)c2ccccc21	>57	36%	0.4µM*	-3%
O=C(Oc1cccc(-n2cnnn2)c1)c1sc2ccccc2c1Cl	>57	13µM*[single pt active]	-6%	-3%
COc1cccc(-c2cncnc2-n2ccnc2)c1	>57	-16%	8%	-11%
COc1ccc(CCNc2ncnc3c2oc2ccccc23)cc1OC	>57	59%	?	-3%
O=C(Nc1ccc([N+](=O)[O-])cc1Cl)c1cc(Cl)ccc1O	>57	-2%[12.8 µM]	0.25µM*	-1%[12.8 µM]
Cc1ccc(-c2nc(CSCC(=O)N3CCCC3)c(C)o2)cc1	>57	67%	7%	-1%
SMILES	SmPrx2 inh	AmpC nodet inh	LT uptake inh	AmpC det inh
COc1ccc(OC)c(NC(=O)c2nnn(Cc3ccc(Br)cc3F)c2N)c1	?	3.2µM*[single pt active]	?	13%
CCOC(=O)/C(C(C)=O)=C1\OC(=O)c2ccccc21	>57	13µM*	-4%	7.9µM*
CC(C)NC(=O)c1cc2c(-c3ccc(Cl)cc3)nn(C)c2s1	>57	0.79µM*[single pt active]	-4%	11%
COC(=O)c1nc2n(n1)C(c1cccc(Cl)c1)C1=C(CC(C)(C)CC1=O)N2 (stereo not drawn)	>57	4µM*[single pt active]	5%	11%
CN1C(=S)SC(C)(NO)C1(C)C (stereo not drawn)	>57	-4%	6%	-2%
O=C1/C(=C/Nc2ccc3c(c2)OCO3)CCc2ccccc21	/	-17%	7.9µM*	4%
CCC(NC(=O)OC(C)(C)C)C(=O)Oc1ccc2c3c(c(=O)oc2c1)CCC3 (stereo not drawn)	55*	44%	/	-2%
COc1ccc2cc(C(c3nnnn3C(C)(C)C)N3CCc4ccccc4C3)c(=O)[nH]c2c1 (stereo not drawn)	>57	42%	?	-5%
O=c1cc(-c2cccc(O)c2)oc2c(O)c(O)ccc12	>57	?	?	-8%
CCOC(=O)C1CCCN(c2c(NCCN(C)Cc3ccccc3)c(=O)c2=O)C1 (stereo not drawn)	>57	4µM*[single pt active]	-13%	13%
COC(=O)c1ccc2c(c1)NC(=O)C1CCCN21 (stereo not drawn)	>57	4µM*[single pt active]	?	27%
CCOc1ccc(C2CC(c3cccc(OC)c3)Nc3nc(N)nn32)cc1 (stereo not drawn)	>57	80%	-5%	10%
CCN(CCO)C(=O)CC(c1ccccc1)c1cc(Br)ccc1O (stereo not drawn)	>57	24%	0%	-1%
COc1ccc(-n2c(=O)c(C)nc3cnc(N(C)C)nc32)cc1	>57	20%	10µM*	0%
COCCOC(=O)C1=C(C)NC(=O)NC1C1CC=CCC1 (stereo not drawn)	/	4%	6%	-1%
O=C(CCCCn1c(=O)[nH]c2ccccc2c1=O)NC1CCN(Cc2ccccc2)CC1	>57	3.2µM*[single pt active]	-14%	15%
Cn1nc(C(=O)NCCN2CCOCC2)c2ccccc2c1=O	>57	-6%	-14%	-1%
Cc1ccc(S(=O)(=O)NCCn2c(C)cc3ccccc32)cc1	>57	16µM*[single pt active]	-9%	-3%
N#Cc1ccccc1Cn1c(=O)n(CCC(=O)NCc2ccco2)c(=O)c2ccccc21	>57	1%	-9%	7%
Cc1c(C(=O)OCc2ccccc2)[nH]c2c1C(=O)CC(c1ccco1)C2 (stereo not drawn)	>57	13µM*[single pt active]	?	1%
CCOC(=O)CCC(=O)Nc1ccc(S(=O)(=O)N2CCCC2)cc1	>57	2%	5%	3%
COCCn1cc(C(=O)NCc2cccs2)c2c3ccccc3n(C)c2c1=O	>57	81%	10%	9%
CCn1cc(C(=O)NCCCN2CCC(C)CC2)c(=O)c2cc(S(=O)(=O)N3CCCC3)ccc21	>57	25%	-27%	10%
